Source: ChEMBL document CHEMBL2218924, “A broad activity screen in support of a chemogenomic map for kinase signalling research and drug discovery” (Biochem J, 2013)

Each compound was assayed against T1, Phosphorylase b kinase gamma catalytic chain, liver/testis isoform (Homo sapiens) (UniProt P15735). Settings: at 10 µM.
T1 sequence (whole entry): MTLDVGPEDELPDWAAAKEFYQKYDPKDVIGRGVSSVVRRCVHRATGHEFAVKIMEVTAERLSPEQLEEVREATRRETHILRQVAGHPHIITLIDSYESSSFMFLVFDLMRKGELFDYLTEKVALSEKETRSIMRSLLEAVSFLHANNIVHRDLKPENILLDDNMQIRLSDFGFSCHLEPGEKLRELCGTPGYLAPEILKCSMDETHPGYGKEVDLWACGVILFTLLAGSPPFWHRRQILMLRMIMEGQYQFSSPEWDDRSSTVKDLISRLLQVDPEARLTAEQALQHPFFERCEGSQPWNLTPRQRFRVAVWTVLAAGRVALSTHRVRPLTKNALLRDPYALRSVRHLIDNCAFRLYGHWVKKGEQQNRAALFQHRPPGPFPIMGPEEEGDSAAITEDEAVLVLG

Row | Compound | residual activity [%]
1 | COc1ccc(CNc2nc(N(CCO)CCO)nc3c2ncn3C(C)C)cc1 | 88
2 | O=C1NC(=O)c2c1c1c3ccccc3[nH]c1c1[nH]c3cc(Br)ccc3c21 | 71
3 | O=C1Nc2ccccc2/C1=C1/Nc2ccccc2/C1=N\OCCC(O)CO (stereo not given) | 5
4 | COc1cccc(-c2cc(=O)c3ccccc3o2)c1N | 117
5 | CO[C@H]1C[C@@H]2CC[C@@H](C)[C@@](O)(O2)C(=O)C(=O)N2CCCC[C@H]2C(=O)O[C@H]([C@H](C)C[C@@H]2CC[C@@H](O)[C@H](OC)C2)CC(=O)[C@H](C)/C=C(\C)[C@@H](O)[C@@H](OC)C(=O)[C@H](C)C[C@H](C)/C=C/C=C/C=C/1C | 116
6 | CC(=O)O/N=C1\C(=C2\C(=O)Nc3cc(Br)ccc32)Nc2ccccc21 | 70
7 | O=[N+]([O-])c1ccc(-c2nc(-c3ccc(F)cc3)c(-c3ccncc3)[nH]2)cc1 | 91
8 | COc1cc2ncnc(Nc3ccc(O)c(Br)c3)c2cc1OC | 94
9 | N#Cc1cnc2cnc(NCc3cccnc3)cc2c1Nc1ccc(F)c(Cl)c1 | 2
10 | Cc1ccc(NC2=CC(=O)c3sc(C)nc3C2=O)cc1 | 92
11 | CC[n+]1c(/C=C/N(C)c2ccccc2)n(-c2ccccc2)c2ccc(-c3nc4ccccc4s3)cc21 | 63
12 | O=c1c2ccccc2[nH]c(=S)n1CCN1CCC(=C(c2ccc(F)cc2)c2ccc(F)cc2)CC1 | 105
13 | COc1ccc(OC)c2c(=S)c3ccccc3[nH]c12 | 103
14 | Cn1cnc2cc3c(Nc4cccc(Br)c4)ncnc3cc21 | 98
15 | NC(=O)c1ccc2[nH]c(-c3ccc(Oc4ccc(Cl)cc4)cc3)nc2c1 | 80
16 | Oc1n[nH]c2nnc(-c3c(-c4ccccc4)nn4ccccc34)cc12 | 111
17 | COc1ccc(C(=O)Nc2sc3c(c2C(N)=O)CCCC3)cc1OC | 84
18 | COc1cc2ncnc(Nc3ccc(Oc4ccccc4)cc3)c2cc1OC | 123

Row | Compound | residual activity [%]
19 | Nc1cccc(-c2cc3c(Oc4cccc(O)c4)ncnc3[nH]2)c1 | 91
20 | O=Nc1c(-c2c(O)[nH]c3ccccc23)[nH]c2ccccc12 | 12
21 | Cc1nc(-c2ccccc2)c(-c2ccncc2)o1 | 95
22 | CNc1cc2c(Nc3cccc(Br)c3)ncnc2cn1 | 107
23 | O=C1Nc2cc(Br)ccc2/C1=C1/Nc2ccccc2/C1=N\O | 24
24 | Cc1ccc(S(=O)(=O)/C=C/C#N)cc1 | 111
25 | CC(C)n1cnc2c(NCc3ccccc3)nc(NCCCO)nc21 | 75
26 | CCC(=O)Nc1ccc2ncnc(Nc3cccc(Br)c3)c2c1 | 108
27 | C[C@@H](N)[C@H]1CC[C@H](C(=O)Nc2ccncc2)CC1 | 93
28 | O=C1NC(=O)c2cc(Nc3ccc(F)cc3)c(Nc3ccc(F)cc3)cc21 | 86
29 | CO[C@H]1[C@@H](OC)C[C@H](C)[C@@H](OC)C2=CC(=O)C=C(NC(=O)/C(C)=C/C=C/[C@H](OC)[C@@H](OC(N)=O)/C(C)=C/[C@@H]1C)C2=O | 100
30 | Oc1ccc(Nc2nc(-c3ccc(Cl)cc3)cs2)cc1 | 130
31 | O=c1cc(-c2cccc3c2Sc2ccccc2S3)oc(N2CCOCC2)c1 | 100
32 | O=C1NC(=O)/C(=C/c2ccc3c(c2)OC(F)(F)O3)S1 | 94
33 | Ic1cccc(CSc2nnc(-c3ccncc3)o2)c1 | 84
34 | Cn1nc2c3c(cccc31)C(=O)c1ccccc1-2 | 84
35 | CC(C)n1cnc2/c(=N/c3cccc(Cl)c3)nc(NCCO)[nH]c21 | 33

Each compound was assayed against Serine/threonine-protein kinase pim-1 (Homo sapiens) (UniProt P11309). Settings: at 1 µM.
Chain of Serine/threonine-protein kinase pim-1 (Homo sapiens) (P11309 whole entry, looked up): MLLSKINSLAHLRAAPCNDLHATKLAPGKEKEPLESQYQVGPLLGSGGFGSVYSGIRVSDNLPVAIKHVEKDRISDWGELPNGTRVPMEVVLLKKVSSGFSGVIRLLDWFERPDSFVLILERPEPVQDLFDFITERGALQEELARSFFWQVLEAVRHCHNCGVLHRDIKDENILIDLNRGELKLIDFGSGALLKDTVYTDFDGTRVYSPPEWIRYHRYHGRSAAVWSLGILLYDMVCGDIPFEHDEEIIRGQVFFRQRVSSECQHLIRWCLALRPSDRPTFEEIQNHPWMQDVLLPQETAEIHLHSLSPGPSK

Row | Compound | residual activity [%]
36 | COc1ccc(CNc2nc(N(CCO)CCO)nc3c2ncn3C(C)C)cc1 | 87
37 | O=C1NC(=O)c2c1c1c3ccccc3[nH]c1c1[nH]c3cc(Br)ccc3c21 | 28
38 | O=C1Nc2ccccc2/C1=C1/Nc2ccccc2/C1=N\OCCC(O)CO (stereo not given) | 58
39 | COc1cccc(-c2cc(=O)c3ccccc3o2)c1N | 82
40 | CO[C@H]1C[C@@H]2CC[C@@H](C)[C@@](O)(O2)C(=O)C(=O)N2CCCC[C@H]2C(=O)O[C@H]([C@H](C)C[C@@H]2CC[C@@H](O)[C@H](OC)C2)CC(=O)[C@H](C)/C=C(\C)[C@@H](O)[C@@H](OC)C(=O)[C@H](C)C[C@H](C)/C=C/C=C/C=C/1C | 105
41 | CC(=O)O/N=C1\C(=C2\C(=O)Nc3cc(Br)ccc32)Nc2ccccc21 | 92
42 | O=[N+]([O-])c1ccc(-c2nc(-c3ccc(F)cc3)c(-c3ccncc3)[nH]2)cc1 | 99
43 | COc1cc2ncnc(Nc3ccc(O)c(Br)c3)c2cc1OC | 66
44 | N#Cc1cnc2cnc(NCc3cccnc3)cc2c1Nc1ccc(F)c(Cl)c1 | 27
45 | Cc1ccc(NC2=CC(=O)c3sc(C)nc3C2=O)cc1 | 94
46 | CC[n+]1c(/C=C/N(C)c2ccccc2)n(-c2ccccc2)c2ccc(-c3nc4ccccc4s3)cc21 | 94
47 | O=c1c2ccccc2[nH]c(=S)n1CCN1CCC(=C(c2ccc(F)cc2)c2ccc(F)cc2)CC1 | 89
48 | COc1ccc(OC)c2c(=S)c3ccccc3[nH]c12 | 97
49 | Cn1cnc2cc3c(Nc4cccc(Br)c4)ncnc3cc21 | 75
50 | NC(=O)c1ccc2[nH]c(-c3ccc(Oc4ccc(Cl)cc4)cc3)nc2c1 | 121
51 | Oc1n[nH]c2nnc(-c3c(-c4ccccc4)nn4ccccc34)cc12 | 84
52 | COc1ccc(C(=O)Nc2sc3c(c2C(N)=O)CCCC3)cc1OC | 80
53 | COc1cc2ncnc(Nc3ccc(Oc4ccccc4)cc3)c2cc1OC | 81

Row | Compound | residual activity [%]
54 | Nc1cccc(-c2cc3c(Oc4cccc(O)c4)ncnc3[nH]2)c1 | 75
55 | O=Nc1c(-c2c(O)[nH]c3ccccc23)[nH]c2ccccc12 | 76
56 | Cc1nc(-c2ccccc2)c(-c2ccncc2)o1 | 78
57 | CNc1cc2c(Nc3cccc(Br)c3)ncnc2cn1 | 64
58 | O=C1Nc2cc(Br)ccc2/C1=C1/Nc2ccccc2/C1=N\O | 67
59 | Cc1ccc(S(=O)(=O)/C=C/C#N)cc1 | 97
60 | CC(C)n1cnc2c(NCc3ccccc3)nc(NCCCO)nc21 | 107
61 | CCC(=O)Nc1ccc2ncnc(Nc3cccc(Br)c3)c2c1 | 80
62 | C[C@@H](N)[C@H]1CC[C@H](C(=O)Nc2ccncc2)CC1 | 126
63 | O=C1NC(=O)c2cc(Nc3ccc(F)cc3)c(Nc3ccc(F)cc3)cc21 | 49
64 | CO[C@H]1[C@@H](OC)C[C@H](C)[C@@H](OC)C2=CC(=O)C=C(NC(=O)/C(C)=C/C=C/[C@H](OC)[C@@H](OC(N)=O)/C(C)=C/[C@@H]1C)C2=O | 85
65 | Oc1ccc(Nc2nc(-c3ccc(Cl)cc3)cs2)cc1 | 77
66 | O=c1cc(-c2cccc3c2Sc2ccccc2S3)oc(N2CCOCC2)c1 | 93
67 | O=C1NC(=O)/C(=C/c2ccc3c(c2)OC(F)(F)O3)S1 | 37
68 | Ic1cccc(CSc2nnc(-c3ccncc3)o2)c1 | 104
69 | Cn1nc2c3c(cccc31)C(=O)c1ccccc1-2 | 71
70 | CC(C)n1cnc2/c(=N/c3cccc(Cl)c3)nc(NCCO)[nH]c21 | 115
